{
  "source": "paper PMC10726135",
  "about": "“HNF4α isoforms regulate the circadian balance between carbohydrate and lipid metabolism in the liver”",
  "note": "The full ranking holds about 18,000 sequences; the median of “log2 normalized intensity” is about 0.36, and the highest 2% start at about 7.3. The sample as a whole holds a higher share of the highest values than the screen did.",
  "data": [
    {"biological_target": "T1, HNF4alpha8 (COS-7 nuclear extract) (Homo sapiens, UniProt P41235-5 1-452)", "T1 sequence": "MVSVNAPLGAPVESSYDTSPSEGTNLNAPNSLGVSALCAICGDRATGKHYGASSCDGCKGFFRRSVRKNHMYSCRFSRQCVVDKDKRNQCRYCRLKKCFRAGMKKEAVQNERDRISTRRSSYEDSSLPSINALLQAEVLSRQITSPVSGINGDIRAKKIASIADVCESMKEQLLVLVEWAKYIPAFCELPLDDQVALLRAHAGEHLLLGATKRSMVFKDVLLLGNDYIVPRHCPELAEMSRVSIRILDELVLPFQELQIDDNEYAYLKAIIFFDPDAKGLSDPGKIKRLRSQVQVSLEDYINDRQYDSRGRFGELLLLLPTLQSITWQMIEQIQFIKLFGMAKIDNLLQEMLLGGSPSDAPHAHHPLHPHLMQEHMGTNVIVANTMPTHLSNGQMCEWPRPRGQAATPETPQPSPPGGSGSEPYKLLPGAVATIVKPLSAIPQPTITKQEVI", "assay": "protein-binding microarray; COS-7 nuclear extract on double-stranded Agilent 4x180k PBM; binding buffer, salt, pH and temperature not given in the material; high values mean tight binding", "settings": "chain copies: 2; label: 3' end of strand 1 on the slide; dsDNA, one strand shown", "how_it_was_run": "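A custom Agilent SurePrint G3 4x180k array, spotted in quadruplicate with ~44,000 test sequences as ~60-nt oligonucleotides made double-stranded, was incubated with nuclear extracts. The extracts came from COS-7 cells transiently transfected by CaPO4 with a human HNF4α isoform expression vector. Bound HNF4α was imaged on an Agilent G2565CA scanner at 2-µm resolution, and the binding signal was taken as Agilent software's background-corrected, normalized gProcessedSignal.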", "units": {"binding signal": "log2 normalized intensity"}, "values": [
      {"sequence": "AAGGGAGAAAGACATGTTTCTAACTGCCCGGCCTAGGGAGATTAGAGTATCGGTCGA", "binding signal": 0.0984},
      {"sequence": "TACAGAATTCTCATGGAGGACTTTGGCCTTGCCTAGGGAGATTAGAGTATCGGTCGA", "binding signal": 7.81},
      {"sequence": "GGCAAGATTTTGTCCTGAGTTATTGGAAGAGCCTAGGGAGATTAGAGTATCGGTCGA", "binding signal": 0.282},
      {"sequence": "TTTCAACATTTAACTTAACCACTCAATCAGGCCTAGGGAGATTAGAGTATCGGTCGA", "binding signal": -0.86},
      {"sequence": "TTCTGGTCAAAGGTCAATGAAGCTCTTGCTGCCTAGGGAGATTAGAGTATCGGTCGA", "binding signal": 6.15},
      {"sequence": "AACATGTAAATATGACCTTTGCTTTTCAAGGCCTAGGGAGATTAGAGTATCGGTCGA", "binding signal": 5.13},
      {"sequence": "TCCTCAGGGAATTTCTAGGTTTGATCTTTGGCCTAGGGAGATTAGAGTATCGGTCGA", "binding signal": 3.49},
      {"sequence": "TTCTTCTGGTTCTGCAAGGCAACTGACCTTGCCTAGGGAGATTAGAGTATCGGTCGA", "binding signal": 4.13},
      {"sequence": "GTTTACTCATGTGGTCCTAAGACTGACCTTGCCTAGGGAGATTAGAGTATCGGTCGA", "binding signal": 4.61},
      {"sequence": "CCCCTTCTGTTTCCAGAAATCTGACCTCTGGCCTAGGGAGATTAGAGTATCGGTCGA", "binding signal": 5.06},
      {"sequence": "TCTTTGATTAGGAAAGGGAACTCCCTGACCGCCTAGGGAGATTAGAGTATCGGTCGA", "binding signal": 0.445},
      {"sequence": "CCTTTGAGGAGGCCTTTCCTGACCCCTCCTGCCTAGGGAGATTAGAGTATCGGTCGA", "binding signal": 4.78},
      {"sequence": "AAAGTTCTGCTGAGTATCCAAAGGTCAGTGGCCTAGGGAGATTAGAGTATCGGTCGA", "binding signal": 6.24},
      {"sequence": "TCTTCCTTTCTATCAGCTCTCCGTGGACTTGCCTAGGGAGATTAGAGTATCGGTCGA", "binding signal": 3.52},
      {"sequence": "CCACCTGGAATGTGCTCCCGACTGCTCCACGCCTAGGGAGATTAGAGTATCGGTCGA", "binding signal": 0.00529},
      {"sequence": "CAGAGACAATGTGAGCAGGTGTGTGGCATCGCCTAGGGAGATTAGAGTATCGGTCGA", "binding signal": 0.13},
      {"sequence": "CTTCCATATAACCCTTGAACCTTCTTCTTGGCCTAGGGAGATTAGAGTATCGGTCGA", "binding signal": 4.81},
      {"sequence": "TGGGTTCAAAGGTCAGAAAAAGCTGACGCCGCCTAGGGAGATTAGAGTATCGGTCGA", "binding signal": 7.25},
      {"sequence": "GTTCAAACTTTATTTGATGATGAAGCAACAGCCTAGGGAGATTAGAGTATCGGTCGA", "binding signal": 0.662},
      {"sequence": "AGCTCGCTCAGCTGGTTGCCCCTTTGACCCGCCTAGGGAGATTAGAGTATCGGTCGA", "binding signal": 8.48},
      {"sequence": "TTAGGGAGGGGCCAGGACAAAGGTCCTGTGGCCTAGGGAGATTAGAGTATCGGTCGA", "binding signal": 2.51},
      {"sequence": "TCCTTTTCTTTCACATACAAAATTTACTTTGCCTAGGGAGATTAGAGTATCGGTCGA", "binding signal": 1.75},
      {"sequence": "GGTTAAAATTTATCTATTGGGTACAATGTTGCCTAGGGAGATTAGAGTATCGGTCGA", "binding signal": 2.37},
      {"sequence": "TGCCCTTTGGCCCCCAGAGCCCCGTGTCTCGCCTAGGGAGATTAGAGTATCGGTCGA", "binding signal": 5.63},
      {"sequence": "CTGGGATGAGATACCCATTCACATGACCTTGCCTAGGGAGATTAGAGTATCGGTCGA", "binding signal": 3.92},
      {"sequence": "AGGGCAAAGGTCACCAGCTAAGCTGTTACTGCCTAGGGAGATTAGAGTATCGGTCGA", "binding signal": 5.83},
      {"sequence": "CTGCAGATTGACTCAGGCATTCTGACCTTTGCCTAGGGAGATTAGAGTATCGGTCGA", "binding signal": 7.32},
      {"sequence": "TTCAGGCAGGAATGCTGAACAATTGATTTAGCCTAGGGAGATTAGAGTATCGGTCGA", "binding signal": -0.858},
      {"sequence": "GTGTGACCTTTGCCTTCTTGACATCTCTCTGCCTAGGGAGATTAGAGTATCGGTCGA", "binding signal": 5.21},
      {"sequence": "TCAGGAGCCCCACAGAGCAAAGGTCATGCAGCCTAGGGAGATTAGAGTATCGGTCGA", "binding signal": 6.34},
      {"sequence": "TCCAAAATACGACCTTTGGACAGGGTGACGGCCTAGGGAGATTAGAGTATCGGTCGA", "binding signal": 7.56},
      {"sequence": "ACCTCTTATCAAGCGTGCACCCCAGGTACGGCCTAGGGAGATTAGAGTATCGGTCGA", "binding signal": 1.3},
      {"sequence": "AGCTGGACTTTGAACTTCATGTGTGGTGCAGCCTAGGGAGATTAGAGTATCGGTCGA", "binding signal": 6.95},
      {"sequence": "ATATCCTGACTGCTGACCTTTAAGCCTATAGCCTAGGGAGATTAGAGTATCGGTCGA", "binding signal": 4.7},
      {"sequence": "AGTTTGGTGGACTTTGGCCGTGAAGCCGTCGCCTAGGGAGATTAGAGTATCGGTCGA", "binding signal": 6.75},
      {"sequence": "CGGTCAGCTGCTTGACTTAGTACATGGCCTGCCTAGGGAGATTAGAGTATCGGTCGA", "binding signal": 0.903},
      {"sequence": "GTGGTCCTAAGACTGACCTTTGATCATTTGGCCTAGGGAGATTAGAGTATCGGTCGA", "binding signal": 9.52},
      {"sequence": "AGTGGACTTTGACCTTGTTTTCAATGACTAGCCTAGGGAGATTAGAGTATCGGTCGA", "binding signal": 7.8},
      {"sequence": "TTTATTAGGGGTCAGCAAAGAACTCCCCAGGCCTAGGGAGATTAGAGTATCGGTCGA", "binding signal": 2.41},
      {"sequence": "CTTTAACGACCTTTGGACTTGAATTATCCTGCCTAGGGAGATTAGAGTATCGGTCGA", "binding signal": 8.83},
      {"sequence": "AAATTATTACTCCCACCGTGTGTGCACTTTGCCTAGGGAGATTAGAGTATCGGTCGA", "binding signal": 3.9},
      {"sequence": "CCCTTTAGTGCCTGGATCTTGGAACAGGTCGCCTAGGGAGATTAGAGTATCGGTCGA", "binding signal": 1.97},
      {"sequence": "CAGCCTTTGGACTTTGAACTGCAACATCAGGCCTAGGGAGATTAGAGTATCGGTCGA", "binding signal": 8.89},
      {"sequence": "CCCTCCCTAAATCCAGAGGTATTTGGCCCAGCCTAGGGAGATTAGAGTATCGGTCGA", "binding signal": 1.83},
      {"sequence": "TACCATGGGAGACCTCAGGGGTCATCAGATGCCTAGGGAGATTAGAGTATCGGTCGA", "binding signal": 3.08},
      {"sequence": "TGCCTGCAGGAGAGAGCAAAGTCCACGCATGCCTAGGGAGATTAGAGTATCGGTCGA", "binding signal": 6.82}
    ]}
  ]
}
